What was measured:
[1] = target: Tyrosine-protein kinase Fyn (Homo sapiens) (UniProt P06241); details: at 1 µM
[2] = target: Tyrosine-protein kinase HCK (Homo sapiens) (UniProt P08631); details: at 0.1 µM
[3] = target: Tyrosine-protein kinase HCK (Homo sapiens) (UniProt P08631); details: at 1 µM
[4] = target: Insulin-like growth factor 1 receptor (Homo sapiens) (UniProt P08069); details: at 0.1 µM
[5] = target: Insulin-like growth factor 1 receptor (Homo sapiens) (UniProt P08069); details: at 1 µM
[6] = target: Insulin receptor (Homo sapiens) (UniProt P06213); details: at 0.1 µM
[7] = target: Insulin receptor (Homo sapiens) (UniProt P06213); details: at 1 µM
[8] = target: Insulin receptor-related protein (Homo sapiens) (UniProt P14616); details: at 0.1 µM
Insulin receptor-related protein (Homo sapiens), sequence (P14616 27-742 limits assumed): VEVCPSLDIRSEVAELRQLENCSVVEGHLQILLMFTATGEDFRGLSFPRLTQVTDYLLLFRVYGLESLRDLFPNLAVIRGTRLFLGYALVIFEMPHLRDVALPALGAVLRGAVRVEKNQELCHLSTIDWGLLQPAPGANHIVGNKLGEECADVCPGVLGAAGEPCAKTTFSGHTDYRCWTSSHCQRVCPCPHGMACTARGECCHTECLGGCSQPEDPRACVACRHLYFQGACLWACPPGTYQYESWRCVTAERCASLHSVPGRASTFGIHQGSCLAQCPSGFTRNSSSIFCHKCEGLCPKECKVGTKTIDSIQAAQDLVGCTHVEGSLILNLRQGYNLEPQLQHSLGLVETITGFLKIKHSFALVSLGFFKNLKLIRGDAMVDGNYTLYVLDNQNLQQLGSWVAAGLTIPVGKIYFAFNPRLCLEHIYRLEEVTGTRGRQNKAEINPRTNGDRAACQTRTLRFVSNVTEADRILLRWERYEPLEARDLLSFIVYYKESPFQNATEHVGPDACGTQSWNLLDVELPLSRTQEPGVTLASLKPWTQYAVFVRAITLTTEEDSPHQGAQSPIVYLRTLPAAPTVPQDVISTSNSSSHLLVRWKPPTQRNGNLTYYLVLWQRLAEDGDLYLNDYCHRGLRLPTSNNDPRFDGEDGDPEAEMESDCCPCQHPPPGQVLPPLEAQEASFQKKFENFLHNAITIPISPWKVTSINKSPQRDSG
Insulin receptor-related protein (Homo sapiens), sequence (P14616 747-1297 limits assumed): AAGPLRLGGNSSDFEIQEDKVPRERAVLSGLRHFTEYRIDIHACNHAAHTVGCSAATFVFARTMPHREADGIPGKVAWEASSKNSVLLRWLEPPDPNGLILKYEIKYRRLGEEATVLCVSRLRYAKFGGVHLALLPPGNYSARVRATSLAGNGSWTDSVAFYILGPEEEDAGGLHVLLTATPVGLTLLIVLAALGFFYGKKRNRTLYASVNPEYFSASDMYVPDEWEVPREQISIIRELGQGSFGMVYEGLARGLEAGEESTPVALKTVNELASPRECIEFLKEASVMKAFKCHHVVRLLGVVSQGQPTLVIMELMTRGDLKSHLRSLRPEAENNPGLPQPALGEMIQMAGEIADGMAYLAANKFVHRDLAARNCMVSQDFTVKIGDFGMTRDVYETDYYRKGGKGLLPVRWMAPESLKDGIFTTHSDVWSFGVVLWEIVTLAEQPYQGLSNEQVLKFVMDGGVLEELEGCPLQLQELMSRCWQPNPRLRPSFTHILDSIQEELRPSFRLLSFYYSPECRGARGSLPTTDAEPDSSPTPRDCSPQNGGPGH

[9] = target: Insulin receptor-related protein (Homo sapiens) (UniProt P14616); details: at 1 µM
[10] = target: T1, Tyrosine-protein kinase ITK/TSK (Homo sapiens) (UniProt Q08881); details: at 0.1 µM
T1 sequence (whole entry): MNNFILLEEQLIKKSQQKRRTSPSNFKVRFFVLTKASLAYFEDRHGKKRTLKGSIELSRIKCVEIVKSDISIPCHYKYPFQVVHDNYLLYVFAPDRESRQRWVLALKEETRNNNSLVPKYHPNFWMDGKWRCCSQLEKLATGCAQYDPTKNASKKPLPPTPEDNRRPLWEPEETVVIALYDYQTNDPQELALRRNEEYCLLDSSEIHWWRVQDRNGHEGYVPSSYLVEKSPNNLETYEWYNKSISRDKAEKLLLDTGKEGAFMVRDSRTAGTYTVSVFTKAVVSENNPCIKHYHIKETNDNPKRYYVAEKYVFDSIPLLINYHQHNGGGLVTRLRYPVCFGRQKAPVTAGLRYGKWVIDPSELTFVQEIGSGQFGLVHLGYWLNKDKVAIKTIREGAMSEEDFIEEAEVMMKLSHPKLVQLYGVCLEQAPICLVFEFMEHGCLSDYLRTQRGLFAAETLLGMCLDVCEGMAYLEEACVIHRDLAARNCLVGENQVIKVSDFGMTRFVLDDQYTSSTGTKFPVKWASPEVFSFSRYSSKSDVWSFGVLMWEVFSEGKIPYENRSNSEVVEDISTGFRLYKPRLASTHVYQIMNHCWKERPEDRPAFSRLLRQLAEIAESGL

[11] = target: T1, Tyrosine-protein kinase ITK/TSK (Homo sapiens); details: at 1 µM
[12] = target: Tyrosine-protein kinase JAK1 (Homo sapiens) (UniProt P23458); details: at 0.1 µM
Tyrosine-protein kinase JAK1 (Homo sapiens), sequence (P23458 whole entry): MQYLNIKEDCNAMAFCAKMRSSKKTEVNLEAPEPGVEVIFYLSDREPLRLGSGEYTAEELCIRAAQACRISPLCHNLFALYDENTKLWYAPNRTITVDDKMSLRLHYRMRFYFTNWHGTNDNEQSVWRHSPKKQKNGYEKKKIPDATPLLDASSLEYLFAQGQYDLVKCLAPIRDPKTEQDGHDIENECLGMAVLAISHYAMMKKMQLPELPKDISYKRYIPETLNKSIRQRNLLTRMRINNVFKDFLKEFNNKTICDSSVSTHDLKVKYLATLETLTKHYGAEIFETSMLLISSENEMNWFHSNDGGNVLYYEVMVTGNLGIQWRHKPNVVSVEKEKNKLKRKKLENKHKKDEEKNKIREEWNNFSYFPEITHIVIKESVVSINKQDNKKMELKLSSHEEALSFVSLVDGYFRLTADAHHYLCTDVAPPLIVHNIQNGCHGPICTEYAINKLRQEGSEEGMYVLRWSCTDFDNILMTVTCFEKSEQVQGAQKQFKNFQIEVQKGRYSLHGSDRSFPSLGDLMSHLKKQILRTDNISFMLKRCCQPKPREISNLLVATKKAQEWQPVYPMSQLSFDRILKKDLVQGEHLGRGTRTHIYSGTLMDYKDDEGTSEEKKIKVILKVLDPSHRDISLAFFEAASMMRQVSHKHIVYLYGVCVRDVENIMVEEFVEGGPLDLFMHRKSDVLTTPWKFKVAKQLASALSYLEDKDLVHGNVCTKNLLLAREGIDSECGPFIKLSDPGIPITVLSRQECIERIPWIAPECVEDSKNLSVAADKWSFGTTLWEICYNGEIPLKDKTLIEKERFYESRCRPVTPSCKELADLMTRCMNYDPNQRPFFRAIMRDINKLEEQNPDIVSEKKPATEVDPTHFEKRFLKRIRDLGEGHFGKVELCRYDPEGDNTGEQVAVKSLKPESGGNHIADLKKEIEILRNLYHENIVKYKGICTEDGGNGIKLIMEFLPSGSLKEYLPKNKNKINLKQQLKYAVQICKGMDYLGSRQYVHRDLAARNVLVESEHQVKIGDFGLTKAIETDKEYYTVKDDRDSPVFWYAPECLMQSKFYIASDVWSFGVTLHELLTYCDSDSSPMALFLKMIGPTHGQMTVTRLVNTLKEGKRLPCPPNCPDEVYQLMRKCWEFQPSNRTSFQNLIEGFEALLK

[13] = target: Tyrosine-protein kinase JAK1 (Homo sapiens) (UniProt P23458); details: at 1 µM
[14] = target: Tyrosine-protein kinase JAK2 (Homo sapiens) (UniProt O60674); details: at 0.1 µM
[15] = target: Tyrosine-protein kinase JAK2 (Homo sapiens) (UniProt O60674); details: at 1 µM
[16] = target: T2, Tyrosine-protein kinase JAK3 (Homo sapiens) (UniProt P52333); details: at 0.1 µM
T2 sequence (whole entry): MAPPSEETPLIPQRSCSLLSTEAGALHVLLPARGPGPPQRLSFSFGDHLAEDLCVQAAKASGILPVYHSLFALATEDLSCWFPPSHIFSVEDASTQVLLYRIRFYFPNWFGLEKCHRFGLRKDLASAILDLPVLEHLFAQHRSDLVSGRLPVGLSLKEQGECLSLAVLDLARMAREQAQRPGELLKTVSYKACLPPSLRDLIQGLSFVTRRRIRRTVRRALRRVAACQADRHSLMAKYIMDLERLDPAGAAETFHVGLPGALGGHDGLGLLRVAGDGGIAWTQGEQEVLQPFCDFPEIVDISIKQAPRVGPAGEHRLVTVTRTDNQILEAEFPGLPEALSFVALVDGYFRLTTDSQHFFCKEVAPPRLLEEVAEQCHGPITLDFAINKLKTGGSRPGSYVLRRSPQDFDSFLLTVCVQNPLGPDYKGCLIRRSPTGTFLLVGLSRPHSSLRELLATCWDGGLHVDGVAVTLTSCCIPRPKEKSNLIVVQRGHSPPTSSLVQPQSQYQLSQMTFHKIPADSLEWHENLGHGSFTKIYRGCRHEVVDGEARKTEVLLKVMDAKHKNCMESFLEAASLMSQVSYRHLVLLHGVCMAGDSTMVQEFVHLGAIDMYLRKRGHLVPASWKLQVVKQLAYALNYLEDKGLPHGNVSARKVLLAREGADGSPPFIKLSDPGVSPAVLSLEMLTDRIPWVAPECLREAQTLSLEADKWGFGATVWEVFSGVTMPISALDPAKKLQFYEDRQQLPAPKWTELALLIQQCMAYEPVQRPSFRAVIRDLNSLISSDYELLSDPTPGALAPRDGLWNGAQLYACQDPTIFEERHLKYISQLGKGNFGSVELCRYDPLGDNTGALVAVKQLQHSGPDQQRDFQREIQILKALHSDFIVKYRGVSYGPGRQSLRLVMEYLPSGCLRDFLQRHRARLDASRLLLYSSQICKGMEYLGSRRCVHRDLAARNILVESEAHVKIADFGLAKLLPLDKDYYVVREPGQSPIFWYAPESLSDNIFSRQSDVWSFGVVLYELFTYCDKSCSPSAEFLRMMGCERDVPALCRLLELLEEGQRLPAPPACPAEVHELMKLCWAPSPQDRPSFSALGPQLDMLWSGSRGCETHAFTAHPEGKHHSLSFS

[17] = target: T2, Tyrosine-protein kinase JAK3 (Homo sapiens); details: at 1 µM
[18] = target: Vascular endothelial growth factor receptor 2 (Homo sapiens) (UniProt P35968); details: at 0.1 µM
[19] = target: Vascular endothelial growth factor receptor 2 (Homo sapiens) (UniProt P35968); details: at 1 µM
[20] = target: Mast/stem cell growth factor receptor Kit (Homo sapiens) (UniProt P10721); details: at 0.1 µM;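 note: values are mean inhibition of KIT, from the GSK PKIS dataset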

Insulin-like growth factor 1 receptor (Homo sapiens), sequence (P08069 31-736 limits assumed): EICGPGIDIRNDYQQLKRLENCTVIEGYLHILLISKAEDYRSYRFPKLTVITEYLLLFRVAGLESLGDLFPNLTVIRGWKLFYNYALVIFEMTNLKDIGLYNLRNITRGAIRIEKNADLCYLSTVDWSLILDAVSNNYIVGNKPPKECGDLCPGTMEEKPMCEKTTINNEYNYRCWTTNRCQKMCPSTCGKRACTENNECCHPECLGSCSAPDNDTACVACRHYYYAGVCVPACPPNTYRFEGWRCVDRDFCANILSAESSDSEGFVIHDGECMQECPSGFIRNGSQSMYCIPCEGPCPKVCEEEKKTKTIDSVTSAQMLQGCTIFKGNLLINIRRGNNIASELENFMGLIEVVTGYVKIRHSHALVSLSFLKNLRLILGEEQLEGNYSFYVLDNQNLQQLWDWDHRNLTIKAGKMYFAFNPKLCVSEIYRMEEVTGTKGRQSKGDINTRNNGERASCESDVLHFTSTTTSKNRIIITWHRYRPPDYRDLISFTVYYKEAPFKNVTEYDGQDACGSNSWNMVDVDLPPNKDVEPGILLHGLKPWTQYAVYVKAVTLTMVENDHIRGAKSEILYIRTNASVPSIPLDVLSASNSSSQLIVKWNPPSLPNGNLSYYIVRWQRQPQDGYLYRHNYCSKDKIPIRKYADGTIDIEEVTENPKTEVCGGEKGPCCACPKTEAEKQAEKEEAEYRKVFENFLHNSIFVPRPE
Insulin-like growth factor 1 receptor (Homo sapiens), sequence (P08069 741-1367 limits assumed): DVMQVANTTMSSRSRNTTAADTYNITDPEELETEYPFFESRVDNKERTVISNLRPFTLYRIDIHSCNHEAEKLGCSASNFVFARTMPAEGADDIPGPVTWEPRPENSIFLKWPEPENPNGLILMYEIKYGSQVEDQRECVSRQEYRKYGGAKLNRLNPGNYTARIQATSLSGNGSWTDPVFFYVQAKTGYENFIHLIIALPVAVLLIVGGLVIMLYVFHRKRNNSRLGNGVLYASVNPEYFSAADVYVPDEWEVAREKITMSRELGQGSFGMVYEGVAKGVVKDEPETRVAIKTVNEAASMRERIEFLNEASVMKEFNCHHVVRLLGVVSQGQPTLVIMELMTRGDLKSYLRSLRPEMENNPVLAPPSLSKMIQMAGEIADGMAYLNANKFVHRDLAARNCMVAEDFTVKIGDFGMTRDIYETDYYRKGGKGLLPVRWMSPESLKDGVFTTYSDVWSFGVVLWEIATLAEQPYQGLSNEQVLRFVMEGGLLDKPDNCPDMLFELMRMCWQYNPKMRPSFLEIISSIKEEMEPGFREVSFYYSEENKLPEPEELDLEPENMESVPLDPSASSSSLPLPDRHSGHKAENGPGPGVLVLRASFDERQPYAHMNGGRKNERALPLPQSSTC
Tyrosine-protein kinase Fyn (Homo sapiens), sequence (P06241 2-537 limits assumed): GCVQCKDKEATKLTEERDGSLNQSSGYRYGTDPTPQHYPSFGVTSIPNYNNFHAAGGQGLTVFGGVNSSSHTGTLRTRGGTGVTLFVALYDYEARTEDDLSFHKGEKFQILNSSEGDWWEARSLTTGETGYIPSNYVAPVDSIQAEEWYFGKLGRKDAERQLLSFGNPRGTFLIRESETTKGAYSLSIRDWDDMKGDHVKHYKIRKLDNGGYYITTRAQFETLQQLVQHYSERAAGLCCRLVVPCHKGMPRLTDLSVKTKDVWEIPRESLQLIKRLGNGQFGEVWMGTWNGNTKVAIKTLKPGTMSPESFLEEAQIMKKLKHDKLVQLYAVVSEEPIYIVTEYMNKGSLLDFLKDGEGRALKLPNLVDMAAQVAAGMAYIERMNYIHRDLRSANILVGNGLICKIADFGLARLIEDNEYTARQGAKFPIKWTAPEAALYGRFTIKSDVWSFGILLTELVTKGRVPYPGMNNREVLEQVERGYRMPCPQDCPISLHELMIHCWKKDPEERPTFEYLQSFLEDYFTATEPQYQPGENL
Tyrosine-protein kinase HCK (Homo sapiens), sequence (P08631 2-526 limits assumed): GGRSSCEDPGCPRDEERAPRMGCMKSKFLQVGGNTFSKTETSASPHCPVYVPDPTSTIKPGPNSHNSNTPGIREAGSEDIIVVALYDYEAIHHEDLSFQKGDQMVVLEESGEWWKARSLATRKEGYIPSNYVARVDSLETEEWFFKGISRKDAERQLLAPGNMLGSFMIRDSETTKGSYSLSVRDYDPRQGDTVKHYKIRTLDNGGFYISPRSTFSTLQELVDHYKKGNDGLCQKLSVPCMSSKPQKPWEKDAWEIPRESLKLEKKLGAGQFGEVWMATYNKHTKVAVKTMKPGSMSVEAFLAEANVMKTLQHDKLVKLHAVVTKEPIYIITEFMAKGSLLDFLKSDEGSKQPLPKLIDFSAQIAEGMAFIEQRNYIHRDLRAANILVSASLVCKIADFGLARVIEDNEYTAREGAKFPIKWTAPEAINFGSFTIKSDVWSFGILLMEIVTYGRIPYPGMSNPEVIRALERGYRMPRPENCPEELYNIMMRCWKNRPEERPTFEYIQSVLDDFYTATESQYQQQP

SMILES | inhibition [1] | inhibition [2] | inhibition [3] | inhibition [4] | inhibition [5] | inhibition [6] | inhibition [7] | inhibition [8] | inhibition [9] | inhibition [10] | inhibition [11] | inhibition [12] | inhibition [13] | inhibition [14] | inhibition [15] | inhibition [16] | inhibition [17] | inhibition [18] | inhibition [19] | inhibition [20]
Cc1c2ccc(N(C)c3ccnc(Nc4cccc(S(N)(=O)=O)c4)n3)cc2nn1C | 60.5% | 31.2% | 73.8% | -4.22% | 13.1% | 7.68% | 18.7% | 2.78% | 2.81% | -1.73% | 2.14% | 1.56% | 9.69% | 2.02% | 6.46% | -4.75% | 0.05% | 76.4% | 73% | 92.6%
c1cnn2ncc(-c3ccnc(NCCCN4CCOCC4)n3)c2c1 | 3.59% | 8.43% | 6.17% | 3.62% | 1.61% | 4.01% | 4.01% | 2.15% | 0.25% | 1.02% | 0.08% | 2.8% | 4.8% | 2.27% | 1.4% | -1.85% | -2.75% | 5.58% | 6.83% | 5.59%
CC(C)c1ccc(-c2cc(-c3c[nH]nc3-c3ccccn3)ccn2)cc1 | 1.91% | 2.47% | 4.67% | 1% | 2.04% | -0.15% | 1.37% | -0.94% | -0.37% | 0.84% | 1.69% | -1.37% | 1.1% | 0.74% | 0.23% | 0.23% | 0.8% | 9.43% | 32.4% | 0.6%
CCN1CCC(C(=O)Nc2n[nH]c3nnc(-c4cccc(F)c4F)cc23)CC1 | 0.66% | 0.33% | 0.65% | -0.72% | -1.06% | -0.08% | 1.38% | -1.17% | -1.67% | 0.47% | 0.88% | 1.68% | -1.21% | -0.5% | -0.03% | 0.12% | 1.09% | 1.67% | 4.26% | 1.8%
COc1c(C(N)=O)cc(-c2ccc(Cl)cc2)cc1-c1ccc(S(N)(=O)=O)cc1 | 2.81% | 6.39% | 7.93% | 7.44% | 4.41% | 9.51% | 5.04% | 2.33% | 3.46% | 2.02% | 2.4% | 1.1% | 3.15% | 2.98% | 3.05% | 0.08% | -0.75% | 6.96% | 9.32% | 6.94%
NS(=O)(=O)c1ccc(N/N=C2\C(=O)Nc3ccc(C(=O)NCc4ccncc4)cc32)cc1 | 50.9% | 5.39% | 16.3% | 10.1% | 9.32% | 1.24% | 3.32% | 2.61% | 2.45% | 0.99% | 3.12% | 3.77% | 9.66% | 0.74% | 1.38% | -0.81% | 6.2% | 7.35% | 34.5% | 4.44%

— ChEMBL document CHEMBL1961873, “Compounds: GSK PKIS; Assays: Nanosyn kinase panel” (2012)
